Gli-Sufu block: Gli-Sufu pathway antagonists, primary screen, luciferase luminescence, Sufu-KO-LIGHT cells, uHTS | actives 0.74% (n = 340,000) | Sufu-KO-LIGHT fibroblasts, Gli luciferase reporter luminescence | inhibition, % at 5 µM | AID 588413, 2011;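 active = inhibition above about 55%, limit read from the data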
KLF5 inhibitor: KLF5 expression inhibitors, primary screen, DLD-1 cells, luminescence. DLD-1 KLF5 promoter-luciferase reporter. inhibition, % at 5 µM. actives 0.23% (n = 290,000);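 active = inhibition above a per-plate limit of that plate's mean compound inhibition plus 3 SD, cut at about 60% in these data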;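 note: higher means less KLF5 promoter-driven luciferase light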
aSyn 5UTR inh: MLPCN primary screen, SNCA 5' untranslated region. alpha-synuclein 5'UTR reporter, inhibitor activity. inhibition, % (tested at 7.5 µM). actives 0.82% (n = 300,000). AID 1813, 2009; in the data active = inhibition above about 60%;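 note: H4 neuroglioblastoma cells stably carrying SNCA 5'UTR luciferase fusion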
Jurkat NFkB inh: inhibitors of induced NF-kB luciferase reporter, primary screen, TCR NF-kB activation inhibitor project, cell-based, luminescence, uHTS. inhibition, % at 4 µM. actives 0.53% (n = 330,000). Jurkat, PMA/ionomycin-induced NF-kB luciferase reporter; in the data active = inhibition above about 50%
697 NFkB inh: inhibitors of PMA/ionomycin-induced NF-kB reporter, 697 cells, primary screen, B-cell NF-kB inhibitor project, cell-based, luminescence, uHTS | 697 B-cell NF-kB luciferase reporter, 16 h | inhibition, % at 4 µM | actives 0.33% (n = 330,000) | AID 435022, 2010; in the data active = inhibition above about 35%
Mdm2-MdmX inh: inhibitors of human Mdm2-MdmX association, primary screen, cell-based, luminescence, split luciferase, SaOS-2, uHTS. Protein Mdm4 (Homo sapiens) + E3 ubiquitin-protein ligase Mdm2 (Homo sapiens), …. SaOS-2 split-luciferase Mdm2/MdmX complementation. inhibition, % at 8 µM. actives 3% (n = 330,000). AID 485346, 2010;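 active = inhibition of at least 50% at 8 µM in the primary screen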
Target sequence (O15151 whole entry, looked up): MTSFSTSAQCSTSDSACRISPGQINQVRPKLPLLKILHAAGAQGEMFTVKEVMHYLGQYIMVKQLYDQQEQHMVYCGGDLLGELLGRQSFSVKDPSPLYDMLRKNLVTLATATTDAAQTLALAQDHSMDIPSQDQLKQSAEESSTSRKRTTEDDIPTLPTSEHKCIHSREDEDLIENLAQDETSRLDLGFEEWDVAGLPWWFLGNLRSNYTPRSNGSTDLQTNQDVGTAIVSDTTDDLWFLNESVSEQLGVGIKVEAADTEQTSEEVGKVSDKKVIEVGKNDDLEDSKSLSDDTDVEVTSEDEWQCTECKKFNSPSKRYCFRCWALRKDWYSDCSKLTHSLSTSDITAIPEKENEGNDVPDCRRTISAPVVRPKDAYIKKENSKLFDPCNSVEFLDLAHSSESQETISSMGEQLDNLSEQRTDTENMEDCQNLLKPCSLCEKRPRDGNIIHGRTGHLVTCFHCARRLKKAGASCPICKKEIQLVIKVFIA
Target sequence (Q00987 whole entry, looked up): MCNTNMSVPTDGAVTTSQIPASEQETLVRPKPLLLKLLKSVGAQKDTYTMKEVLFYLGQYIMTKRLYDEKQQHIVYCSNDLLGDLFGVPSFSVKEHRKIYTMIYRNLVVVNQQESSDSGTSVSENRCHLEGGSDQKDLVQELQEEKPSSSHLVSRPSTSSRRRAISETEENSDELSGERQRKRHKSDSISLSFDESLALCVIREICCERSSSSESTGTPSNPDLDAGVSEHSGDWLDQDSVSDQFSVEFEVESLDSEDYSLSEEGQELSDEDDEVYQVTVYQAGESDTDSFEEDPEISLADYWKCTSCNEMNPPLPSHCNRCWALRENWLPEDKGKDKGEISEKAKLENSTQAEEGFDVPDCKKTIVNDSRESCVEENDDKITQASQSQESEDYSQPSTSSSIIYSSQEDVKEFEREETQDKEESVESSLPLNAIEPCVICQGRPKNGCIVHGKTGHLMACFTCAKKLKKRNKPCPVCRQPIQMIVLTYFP
Mdm2-MdmX conf: Mdm2-MdmX complex disruptors, retested hits, confirmation, luminescence, single concentration; shares compounds with Mdm2-MdmX inh; inhibition, % at 8 µM; actives 55% (n = 10,000); Mdm2-MdmX binding, luminescent assay; in the data active = inhibition above about 40%
FLuc counter: full-length luciferase signal inhibition, confirmation, counter-screen for Mdm2/MdmX interaction inhibitor project, cell-based, single concentration, SaOS-2; inhibition, % at 8 µM; shares compounds with Mdm2-MdmX inh; actives 77% (n = 6,200); SaOS-2 full-length luciferase counterscreen, luminescence; AID 504607, 2011;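 active = mean inhibition at 8 µM reaching about 37%, which flags the compound as non-specific, limit read from the data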;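 note: p53-null SaOS-2 cells with luciferase driven by a doxycycline-inducible promoter; compound on cells about two nights before reading with doxycycline added after day one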
Large screens that a line does not name were inactive (follow-up assays come after a bar, where shown). This is a sample that favours compounds with a hit; in the whole collection about 4.1% have one here.

CCc1nn(C(C)C(=O)NCc2ccc(Cl)cc2)c(=O)c2cc3occc3n12 (stereo not given)	none
CCc1c(C)c(C#N)c2nc3ccccc3n2c1-n1nc(C)cc1C	none
COc1ccccc1NC(=O)CCNS(=O)(=O)c1ccc2[nH]c(=O)oc2c1	none
CC(C)N(C(=O)[C@H]1CC(CC(=O)NCc2cccc(C(F)(F)F)c2)C(=O)N2CCc3c([nH]c4ccccc34)[C@]12C)C(C)C (stereo not given in full)	Mdm2-MdmX inh 64 (no result: KLF5 inhibitor, aSyn 5UTR inh) | Mdm2-MdmX conf inactive
CC(=O)Oc1ccc2c(c1)OC(c1ccccc1)CC21CC(C)(C)NC(=S)N1 (stereo not given)	none
COC(=O)C1=C(C)NC(C)=C(C(=O)O[C@@H]2CCCN(Cc3ccccc3)C2)[C@@H]1c1cccc([N+](=O)[O-])c1	Mdm2-MdmX inh 54 (no result: KLF5 inhibitor) | Mdm2-MdmX conf inactive
CCc1nnc(NC(=O)CCNC(=O)c2ccco2)s1	none
COc1ccc(/C=N/N=C2/NC(=O)C(c3ccccc3)(c3ccccc3)S2)cc1	Mdm2-MdmX inh 61 | Mdm2-MdmX conf inactive
CCOc1cc(NC(=S)NCC2CCCO2)c(OCC)cc1NC(=O)CC(C)C (stereo not given)	none
O=C(Nc1cccc(Cl)c1)Nc1cccc(Cl)c1	none
COc1ccc(NC(=O)NCCCCc2ccccc2)c(OC)c1	Mdm2-MdmX inh 58 | Mdm2-MdmX conf inactive
CC12CCC(C(=O)N/N=C/c3ccc(O)cc3)(OC1=O)C2(C)C (stereo not given)	none
CC1Cc2c([nH]c3ccccc23)C(=O)N1 (stereo not given)	none
O=c1ccc(C(F)(F)F)cn1Cc1cc(=O)n2ccsc2n1	none
Cc1noc(C)c1NC(=O)Nc1ccc2c(c1)CC(=O)N([C@H](C)CO)C[C@@H](C)[C@H](CN(C)CC1CCCCC1)O2	none (no result: KLF5 inhibitor, aSyn 5UTR inh)
CCn1c(=O)c(CCC(=O)N2CCOCC2)c(C)c2c(C)nn(-c3ccccc3)c21	Mdm2-MdmX inh 62.0 | Mdm2-MdmX conf inactive
Cc1cccc2c1-c1sc(C(=O)Nc3ccccc3N3CCN(C)CC3)cc1CO2	Mdm2-MdmX inh 64.9 | Mdm2-MdmX conf inactive | FLuc counter 68.2
CCN(Cc1ccccc1)S(=O)(=O)c1ccc(C(=O)N(CCCN(C)C)c2nc3c(C)c(C)ccc3s2)cc1	Mdm2-MdmX inh 97 (no result: KLF5 inhibitor) | Mdm2-MdmX conf 46 | FLuc counter 49
Cc1cc(/C=C2\SC(=Nc3ccccc3)NC2=O)c(C)n1-c1ccc(S(N)(=O)=O)cc1	Mdm2-MdmX inh 61 | Mdm2-MdmX conf 50 | FLuc counter 57
Cc1cccc2cc(C#N)c(SCc3nnc(-c4ccccc4[N+](=O)[O-])o3)nc12	Mdm2-MdmX inh 59 | Mdm2-MdmX conf inactive
COc1ccc(C)cc1NC(=O)c1ccccc1NS(=O)(=O)c1ccc(Cl)s1	Mdm2-MdmX inh 89 | Mdm2-MdmX conf 79 | FLuc counter inactive
CC(O)/C=C/c1ccc2ccccc2n1 (stereo not given)	Mdm2-MdmX inh 60 | Mdm2-MdmX conf inactive
CCOC(=O)[C@H]1[C@H]2COc3ccc(Br)cc3[C@@H]2N2C(=O)c3ccc(Cl)cc3NC(=O)[C@@]12C	Mdm2-MdmX inh 54.4 (no result: KLF5 inhibitor, aSyn 5UTR inh) | Mdm2-MdmX conf inactive
O=[N+]([O-])c1cc(CN2CCCC2)c2cccnc2c1O	none (no result: aSyn 5UTR inh, Jurkat NFkB inh, 697 NFkB inh, Mdm2-MdmX inh)
O=C(Nc1ccc(Cl)cc1)Nc1ccccc1Sc1ncc([N+](=O)[O-])s1	none
COc1ccc(C(=O)O/N=C(\N)c2ccccc2Cl)cc1OC	Mdm2-MdmX inh 86 | Mdm2-MdmX conf 44 | FLuc counter 112
CCS(=O)(=O)Nc1cccc(C2=NN(C(=O)c3ccco3)C(c3ccco3)C2)c1 (stereo not given)	none
Cc1nc2ccccc2n1Cc1ccccc1	none
CC(C)(C)NC(=O)CN(C(=O)CNS(=O)(=O)c1ccc(Cl)cc1)c1ccc2c(c1)OCCO2	none
CNC(=O)c1nc(C)c(C2(C)CC(c3cccc([N+](=O)[O-])c3)=NO2)s1 (stereo not given)	Mdm2-MdmX inh 52.6 (no result: KLF5 inhibitor) | Mdm2-MdmX conf 43.0 | FLuc counter 57.3
COc1ccc(NC(=O)Nc2cc3oc4ccccc4c3cc2OC)cc1	none
Cc1ccc2nc(-c3cccnc3)c(Nc3ccccc3C)n2c1	none
N#CC(c1ccccc1)c1ccc2c(C(F)(F)F)cc(C(F)(F)F)nc2n1 (stereo not given)	Mdm2-MdmX inh 68 | Mdm2-MdmX conf inactive
Cc1cc(NC(=O)c2ccco2)c(=O)n(Cc2cccc(C(F)(F)F)c2)c1	none
COc1cccc(-n2c(SCC(=O)N3CCCCC3)nc3c([nH]c4ccccc43)c2=O)c1	Mdm2-MdmX inh 79 | Mdm2-MdmX conf inactive
CCOC(=O)/C=C1\SC(C)C(=O)N1CC(=O)N(CCC#N)c1ccccc1 (stereo not given)	none (no result: KLF5 inhibitor, aSyn 5UTR inh)
O=c1c2c(nc3c(-c4cccc5ccccc45)c[nH]n13)CCC2	none
Cc1ccc(NC(CNS(=O)(=O)c2ccc(Cl)cc2)c2ccccc2)cc1 (stereo not given)	Mdm2-MdmX inh 52 | Mdm2-MdmX conf inactive
O=C(N/N=C/c1cc([N+](=O)[O-])ccc1N1CCNCC1)c1ccc([N+](=O)[O-])cc1	Mdm2-MdmX inh 100.7 | Mdm2-MdmX conf 41.3 | FLuc counter inactive
CC(C)(C)OC(=O)N1CCC(NC(=O)c2nc[nH]c2C(=O)NCC(=O)OCc2ccccc2)CC1	none
CC1CCN(C(=O)c2ccc(NC3=C(Cl)C(=O)N(Cc4ccccc4)C3=O)cc2)CC1	Mdm2-MdmX inh 58 (no result: KLF5 inhibitor, aSyn 5UTR inh) | Mdm2-MdmX conf inactive
O=c1/c(=C/c2ccc(O)cc2)sc2nc3cc(Br)cnc3n12	Mdm2-MdmX inh 57.9 (no result: Gli-Sufu block) | Mdm2-MdmX conf inactive | FLuc counter 39.5
Cc1nc2cc(NCc3ccccc3O)ccc2n1Cc1ccccc1	none
CCOC(=O)Nc1ccc2c(COC(=O)C(NS(=O)(=O)c3ccc(Cl)cc3)C(C)O)cc(=O)oc2c1 (stereo not given)	none (no result: KLF5 inhibitor, aSyn 5UTR inh)
CCn1c2ccccc2c2cc(/C=N/n3c(C)nnc3C)ccc21	Mdm2-MdmX inh 60 | Mdm2-MdmX conf inactive
COc1ccc(/C=N/Nc2ncnc(Cl)c2N)cc1OC	none

Bioassay records (PubChem)
